Measurements as given in PubChem BioAssay (EPA / NIEHS).
Results filed as inconclusive are left out. The source made the active and inactive calls. Rule for the calls, unless noted: active = hit-call score of the fitted dose curve at least 0.9, where 1 is the maximum; inactive = score below 0.9.

Key:
[1] = target: Hepatocyte nuclear factor 4-alpha (Homo sapiens) (UniProt P41235); experiment: ATG_HNF4a_TRANS: Attagene TRANS-FACTORIAL HepG2 Assay for human Hepatocyte Nuclear Factor 4 alpha (HNF4a) (AID 2282982; active = hit-call score of the fitted dose curve at least 0.9, where 1 is the maximum); conditions: HepG2 HNF4a transactivation reporter, mRNA readout
Sequence of Hepatocyte nuclear factor 4-alpha (Homo sapiens) (P41235 whole entry, looked up, the tested form may be a part): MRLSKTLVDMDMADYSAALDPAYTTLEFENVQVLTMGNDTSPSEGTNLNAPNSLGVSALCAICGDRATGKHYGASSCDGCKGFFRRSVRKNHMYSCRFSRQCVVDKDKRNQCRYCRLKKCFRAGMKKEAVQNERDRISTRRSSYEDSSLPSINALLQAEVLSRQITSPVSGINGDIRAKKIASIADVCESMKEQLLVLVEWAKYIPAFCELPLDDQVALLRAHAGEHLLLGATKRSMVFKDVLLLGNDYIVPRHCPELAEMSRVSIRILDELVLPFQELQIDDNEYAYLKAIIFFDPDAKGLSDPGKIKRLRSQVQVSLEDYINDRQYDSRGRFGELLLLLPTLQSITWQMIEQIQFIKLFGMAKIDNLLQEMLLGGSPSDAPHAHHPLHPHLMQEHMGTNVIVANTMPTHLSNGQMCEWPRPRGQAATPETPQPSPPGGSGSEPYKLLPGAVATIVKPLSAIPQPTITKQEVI
In short: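 Activity of an exogenous HNF4a–Gal4 fusion scored as induced GAL4-UAS reporter transcripts after 24 h chemical exposure of transfected human HepG2 cells. Read-out via RT-PCR with 6-FAM labelling and capillary electrophoresis; rise over DMSO baseline.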

[2] = target: Transcriptional activator Myb (Homo sapiens) (UniProt P10242); experiment: ATG_Myb_CIS: Attagene CIS-FACTORIAL HepG2 Assay for human Myeloblastosis (Myb) Proto-Oncogene Transcription Factor (AID 2282986); conditions: HepG2 Attagene CIS-FACTORIAL Myb reporter transcription; actives raise or lower the signal
Sequence of Transcriptional activator Myb (Homo sapiens) (P10242 whole entry, looked up): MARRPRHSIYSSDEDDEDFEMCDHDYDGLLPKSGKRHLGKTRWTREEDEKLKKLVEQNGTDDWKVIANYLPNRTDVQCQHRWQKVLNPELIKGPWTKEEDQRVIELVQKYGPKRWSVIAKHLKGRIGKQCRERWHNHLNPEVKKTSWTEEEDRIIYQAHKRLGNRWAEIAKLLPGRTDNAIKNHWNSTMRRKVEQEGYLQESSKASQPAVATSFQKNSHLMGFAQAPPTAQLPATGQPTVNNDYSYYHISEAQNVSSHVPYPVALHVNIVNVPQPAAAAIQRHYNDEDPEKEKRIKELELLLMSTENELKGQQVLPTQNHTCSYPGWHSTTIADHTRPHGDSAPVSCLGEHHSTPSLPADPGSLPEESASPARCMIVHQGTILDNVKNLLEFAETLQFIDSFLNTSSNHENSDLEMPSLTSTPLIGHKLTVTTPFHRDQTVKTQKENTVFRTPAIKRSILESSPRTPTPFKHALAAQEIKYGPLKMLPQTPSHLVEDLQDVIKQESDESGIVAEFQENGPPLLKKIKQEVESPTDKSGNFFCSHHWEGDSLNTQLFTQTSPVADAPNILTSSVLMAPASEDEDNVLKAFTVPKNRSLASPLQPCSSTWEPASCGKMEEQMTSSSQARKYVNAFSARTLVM
In short: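 Transiently transfected HepG2 cells carrying a multiplexed cis-promoter reporter set report endogenous Myb activity after 24 h compound exposure. Reporter mRNA is read by RT-PCR with capillary electrophoresis of fluorescent products, fitted bidirectionally against DMSO.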

[3] = target: Nuclear respiratory factor 1 (Homo sapiens) (UniProt Q16656); experiment: ATG_NRF1_CIS: Attagene CIS-FACTORIAL HepG2 Assay for human Nuclear Respiratory Factor 1 (NRF1) Orphan Gene (AID 2282987); conditions: HepG2 NRF1 cis-element reporter, Attagene multiplex; actives raise or lower the signal
Sequence of Nuclear respiratory factor 1 (Homo sapiens) (Q16656 whole entry, looked up): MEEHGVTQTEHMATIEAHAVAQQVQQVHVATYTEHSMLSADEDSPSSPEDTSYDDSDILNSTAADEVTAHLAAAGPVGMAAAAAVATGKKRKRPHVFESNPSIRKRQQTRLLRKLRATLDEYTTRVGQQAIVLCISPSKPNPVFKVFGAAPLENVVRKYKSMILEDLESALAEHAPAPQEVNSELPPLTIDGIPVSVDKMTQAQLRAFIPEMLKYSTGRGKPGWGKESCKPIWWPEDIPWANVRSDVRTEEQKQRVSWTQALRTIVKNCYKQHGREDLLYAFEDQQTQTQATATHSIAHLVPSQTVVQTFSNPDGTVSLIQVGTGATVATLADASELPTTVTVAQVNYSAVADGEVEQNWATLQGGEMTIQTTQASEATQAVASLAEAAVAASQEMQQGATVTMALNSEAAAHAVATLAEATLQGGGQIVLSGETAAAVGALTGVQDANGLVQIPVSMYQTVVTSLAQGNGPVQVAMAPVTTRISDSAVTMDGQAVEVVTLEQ
In short: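 HepG2 cells transiently transfected with multiple cis-regulated reporter units, exposed 24 h. Reporter mRNAs measured by RT-PCR, fluorescent labelling, HpaI digestion and capillary electrophoresis; bidirectional fitting against DMSO.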

[4] = ATG_M_06_TRANS: Attagene TRANS-FACTORIAL HepG2 Assay for M06 Transcription Factor (Internal Marker) (AID 2282983; active = hit-call score of the fitted dose curve at least 0.9, where 1 is the maximum;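 note: reporter transcript level by RT-PCR then capillary electrophoresis fluorescence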); conditions: HepG2 Attagene TRANS M06 internal marker reporter
In short: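 In this multiplexed HepG2 system, compounds are incubated 24 h with cells carrying GAL4-UAS reporter units. Reporter RNA is amplified and resolved by capillary electrophoresis, and induction is scored against DMSO.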

[5] = target: Nuclear receptor subfamily 4 group A member 2 (Homo sapiens) (UniProt P43354); experiment: ATG_NURR1_TRANS: Attagene TRANS-FACTORIAL HepG2 Assay for human Nuclear Receptor Related Protein 1 (NURR1) (AID 2282985; active = hit-call score of the fitted dose curve at least 0.9, where 1 is the maximum); conditions: HepG2 Attagene TRANS reporter, mRNA readout
Sequence of Nuclear receptor subfamily 4 group A member 2 (Homo sapiens) (P43354 whole entry, looked up, the tested form may be a part): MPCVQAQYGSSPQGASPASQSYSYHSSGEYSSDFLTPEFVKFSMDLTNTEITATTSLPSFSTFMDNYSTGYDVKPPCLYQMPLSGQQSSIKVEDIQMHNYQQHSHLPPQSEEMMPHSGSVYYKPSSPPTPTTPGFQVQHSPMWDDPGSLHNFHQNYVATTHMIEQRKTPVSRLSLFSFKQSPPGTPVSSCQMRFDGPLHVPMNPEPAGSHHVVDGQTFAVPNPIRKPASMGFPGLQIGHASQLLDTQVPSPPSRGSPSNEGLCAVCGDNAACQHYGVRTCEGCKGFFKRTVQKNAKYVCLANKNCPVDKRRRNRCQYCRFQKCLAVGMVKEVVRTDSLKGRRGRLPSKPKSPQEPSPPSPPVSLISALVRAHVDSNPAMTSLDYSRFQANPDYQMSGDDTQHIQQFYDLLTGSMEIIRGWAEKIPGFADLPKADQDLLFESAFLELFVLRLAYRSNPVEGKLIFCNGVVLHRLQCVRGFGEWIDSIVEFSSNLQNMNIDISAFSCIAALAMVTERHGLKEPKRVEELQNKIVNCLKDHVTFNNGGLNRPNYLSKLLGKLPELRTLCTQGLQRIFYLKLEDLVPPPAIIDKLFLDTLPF
In short: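 Reporter transcript induction, measured by RT-PCR with fluorescent labelling, HpaI digestion and capillary electrophoresis, after 24 hr dosing of human HepG2 cells transiently expressing an exogenous NR-Gal4 fusion with GAL4-UAS-driven reporters; DMSO as baseline.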

[6] = ATG_M_32_TRANS: Attagene TRANS-FACTORIAL HepG2 Assay for M32 Transcription Factor (Internal Marker) (AID 2282984; active = hit-call score of the fitted dose curve at least 0.9, where 1 is the maximum;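 note: transcript level of a background control reporter unit measured by RT-PCR and capillary electrophoresis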); conditions: HepG2 Attagene TRANS M32 internal marker reporter
In short: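 Internal background reporter in transfected HepG2: after 24 h chemical exposure, RNA reverse-transcribed, reporter cDNA amplified, fluorescently labelled and HpaI-cut, then sized by capillary electrophoresis. Gain of signal fitted against DMSO control.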

[7] = target: Oxysterols receptor LXR-beta (Homo sapiens) (UniProt P55055); experiment: ATG_LXRb_TRANS: Attagene TRANS-FACTORIAL HepG2 Assay for human Liver X Receptor beta (LXRb) (AID 2282981; active = hit-call score of the fitted dose curve at least 0.9, where 1 is the maximum); conditions: HepG2 Attagene TRANS GAL4-LXRb reporter, mRNA
Sequence of Oxysterols receptor LXR-beta (Homo sapiens) (P55055 whole entry, looked up, the tested form may be a part): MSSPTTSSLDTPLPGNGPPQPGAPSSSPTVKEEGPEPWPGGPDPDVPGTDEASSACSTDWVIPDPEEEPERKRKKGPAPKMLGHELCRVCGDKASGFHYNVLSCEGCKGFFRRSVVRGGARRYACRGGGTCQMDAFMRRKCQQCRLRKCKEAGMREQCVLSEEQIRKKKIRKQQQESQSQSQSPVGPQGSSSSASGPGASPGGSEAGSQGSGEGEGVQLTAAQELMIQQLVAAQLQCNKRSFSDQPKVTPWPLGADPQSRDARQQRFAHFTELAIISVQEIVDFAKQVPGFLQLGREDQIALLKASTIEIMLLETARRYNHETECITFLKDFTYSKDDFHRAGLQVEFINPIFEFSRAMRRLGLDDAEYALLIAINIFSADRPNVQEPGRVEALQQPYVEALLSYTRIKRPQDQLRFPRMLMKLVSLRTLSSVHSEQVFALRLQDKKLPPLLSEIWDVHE
In short: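 After 24 h chemical treatment of transfected HepG2 cells carrying exogenous NR-Gal4 chimeras, reporter mRNA was quantified by fluorescent RT-PCR and capillary electrophoresis; activity taken as increase over DMSO controls.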

**Q.** Which outcome [1] does the source give for `OC[C@H]1O[C@@H]2O[C@H]3[C@H](O)[C@@H](O)[C@@H](O[C@H]4[C@H](O)[C@@H](O)[C@@H](O[C@H]5[C@H](O)[C@@H](O)[C@@H](O[C@H]6[C@H](O)[C@@H](O)[C@@H](O[C@H]7[C@H](O)[C@@H](O)[C@@H](O[C@H]8[C@H](O)[C@@H](O)[C@@H](O[C@H]9[C@H](O)[C@@H](O)[C@@H](O[C@H]1[C@H](O)[C@H]2O)O[C@@H]9CO)O[C@@H]8CO)O[C@@H]7CO)O[C@@H]6CO)O[C@@H]5CO)O[C@@H]4CO)O[C@@H]3CO` here?
**A.** inactive

**Q.** And the outcome [2]?
**A.** inactive

**Q.** And the outcome [3]?
**A.** inactive

**Q.** For `C[Si]1(C)O[Si](C)(C)O[Si](C)(C)O1`, which outcome [2] is on record?
**A.** inactive

**Q.** And the outcome [3]?
**A.** inactive

**Q.** For `CCCCC1(COC(=O)CCC(=O)O)C(=O)N(c2ccccc2)N(c2ccccc2)C1=O`, which outcome [4] is on record?
**A.** inactive

**Q.** What about the outcome [5] of the same molecule?
**A.** inactive

**Q.** And the outcome [2]?
**A.** inactive

**Q.** What about the outcome [3] of the same molecule?
**A.** inactive

**Q.** For `CCC(C)c1cc([N+](=O)[O-])cc([N+](=O)[O-])c1OC(=O)OC(C)C` (stereo not given), which outcome [1] is on record?
**A.** inactive

**Q.** What about the outcome [6] of the same molecule?
**A.** inactive

**Q.** And the AC50 [2]?
**A.** 156 µM (active)

**Q.** What about the AC50 [3] of the same molecule?
**A.** 143 µM (active)

**Q.** Which results are given for `O=C(O)CCCCCCCCCCCC(=O)O`?
**A.** outcome [2]: inactive; outcome [3]: inactive

**Q.** For `Brc1ccc(Br)c(Br)c1`, which outcome [2] is on record?
**A.** inactive

**Q.** And the outcome [3]?
**A.** inactive

**Q.** For `CCCCCc1ccco1`, which outcome [1] is on record?
**A.** inactive

**Q.** And the outcome [5]?
**A.** inactive

**Q.** What about the outcome [2] of the same molecule?
**A.** inactive

**Q.** And the outcome [3]?
**A.** inactive

**Q.** With `Cc1cccc(Nc2ccccc2)c1` as the molecule, how does the outcome [4] read?
**A.** inactive

**Q.** And the outcome [5]?
**A.** inactive

**Q.** What about the AC50 [2] of the same molecule?
**A.** 170 µM (active)

**Q.** And the outcome [3]?
**A.** inactive

**Q.** With `CCCCC(CC)COC(C)=O` (stereo not given) as the molecule, how does the outcome [1] read?
**A.** inactive

**Q.** What about the outcome [2] of the same molecule?
**A.** inactive

**Q.** And the outcome [3]?
**A.** inactive

**Q.** Which results are given for `CSCCC=O`?
**A.** outcome [4]: inactive; outcome [2]: inactive; outcome [3]: inactive

**Q.** With `O=C(O)c1cccnc1C(=O)O` as the molecule, how does the outcome [1] read?
**A.** inactive

**Q.** What about the outcome [2] of the same molecule?
**A.** inactive

**Q.** What about the outcome [3] of the same molecule?
**A.** inactive

**Q.** Which outcome [4] does the source give for `CS(=O)(=O)OCCCCOS(C)(=O)=O` here?
**A.** inactive

**Q.** What about the outcome [2] of the same molecule?
**A.** inactive

**Q.** And the outcome [3]?
**A.** inactive

**Q.** Which outcome [6] does the source give for `CCCOC(=O)c1c(Cl)c(Cl)c(Cl)c(Cl)c1C(=O)OCCC` here?
**A.** inactive

**Q.** What about the outcome [5] of the same molecule?
**A.** inactive

**Q.** And the outcome [2]?
**A.** inactive

**Q.** What about the AC50 [3] of the same molecule?
**A.** 146 µM (active)

**Q.** With `CC(Oc1cc(Cl)ccc1Cl)C(=O)O` (stereo not given) as the molecule, how does the outcome [7] read?
**A.** inactive

**Q.** What about the outcome [5] of the same molecule?
**A.** inactive

**Q.** And the outcome [2]?
**A.** inactive

**Q.** And the outcome [3]?
**A.** inactive

**Q.** Which outcome [1] does the source give for `CC(=O)Nc1ccc(C(=O)CCl)cc1` here?
**A.** inactive

**Q.** What about the outcome [4] of the same molecule?
**A.** inactive

**Q.** And the outcome [5]?
**A.** inactive

**Q.** What about the outcome [2] of the same molecule?
**A.** inactive

**Q.** What about the outcome [3] of the same molecule?
**A.** inactive

**Q.** With `CCCCCCCCCC(=O)OC` as the molecule, how does the outcome [1] read?
**A.** inactive

**Q.** And the outcome [2]?
**A.** inactive

**Q.** And the outcome [3]?
**A.** inactive

**Q.** What does the source list for `Cc1ccc(-c2ccccc2)cc1`?
**A.** outcome [4]: inactive; outcome [5]: inactive; outcome [2]: inactive; outcome [3]: inactive

**Q.** Which outcome [4] does the source give for `CC(C)CCCCCCc1ccc(OCCOCCO)cc1` here?
**A.** inactive

**Q.** And the outcome [2]?
**A.** inactive

**Q.** And the outcome [3]?
**A.** inactive

**Q.** With `COc1ccc(N=Nc2cc(C)c(N=Nc3ccc(S(=O)(=O)O)cc3)cc2OC)cc1` as the molecule, how does the outcome [1] read?
**A.** inactive

**Q.** And the outcome [6]?
**A.** inactive

**Q.** And the outcome [2]?
**A.** inactive

**Q.** What about the AC50 [3] of the same molecule?
**A.** 71.8 µM (active)

**Q.** With `Cc1c(Cl)cccc1[N+](=O)[O-]` as the molecule, how does the outcome [1] read?
**A.** inactive

**Q.** And the outcome [2]?
**A.** inactive

**Q.** What about the outcome [3] of the same molecule?
**A.** inactive

**Q.** For `C=C(C)C(=O)OCCOCCOCCOCCOC(=O)C(=C)C`, which outcome [1] is on record?
**A.** inactive

**Q.** And the outcome [4]?
**A.** inactive

**Q.** What about the outcome [2] of the same molecule?
**A.** inactive

**Q.** What about the outcome [3] of the same molecule?
**A.** inactive

**Q.** With `O=[N+]([O-])c1cccc(Cl)c1` as the molecule, how does the outcome [4] read?
**A.** inactive

**Q.** What about the outcome [2] of the same molecule?
**A.** inactive

**Q.** What about the outcome [3] of the same molecule?
**A.** inactive

**Q.** With `CC1CC(O)CC(C)(C)C1` (stereo not given) as the molecule, how does the outcome [2] read?
**A.** inactive

**Q.** And the outcome [3]?
**A.** inactive

**Q.** For `Cc1ccc(OC(=O)c2ccccc2O)cc1`, which outcome [4] is on record?
**A.** inactive

**Q.** And the outcome [6]?
**A.** inactive

**Q.** And the outcome [5]?
**A.** inactive

**Q.** And the outcome [2]?
**A.** inactive

**Q.** What about the outcome [3] of the same molecule?
**A.** inactive

**Q.** With `CCOc1ccc(NC(=O)CC(C)O)cc1` (stereo not given) as the molecule, how does the outcome [1] read?
**A.** inactive

**Q.** And the outcome [5]?
**A.** inactive

**Q.** What about the outcome [2] of the same molecule?
**A.** inactive

**Q.** What about the outcome [3] of the same molecule?
**A.** inactive

**Q.** Which outcome [2] does the source give for `CC(C)(C)c1ccc(C(=O)O)cc1` here?
**A.** inactive

**Q.** And the outcome [3]?
**A.** inactive

**Q.** Which outcome [1] does the source give for `C[N+](C)(C)CCCCCC[N+](C)(C)C` here?
**A.** inactive

**Q.** And the outcome [4]?
**A.** inactive

**Q.** And the outcome [5]?
**A.** inactive

**Q.** What about the outcome [2] of the same molecule?
**A.** inactive

**Q.** And the outcome [3]?
**A.** inactive

**Q.** Which results are given for `CCCCOCC`?
**A.** outcome [5]: inactive; outcome [2]: inactive; outcome [3]: inactive

**Q.** For `CCCCC(CC)(CO)CO`, which outcome [2] is on record?
**A.** inactive

**Q.** What about the outcome [3] of the same molecule?
**A.** inactive

**Q.** What does the source list for `Cc1[nH]c(=O)c(C#N)cc1-c1ccncc1`?
**A.** outcome [7]: inactive; outcome [2]: inactive; outcome [3]: inactive
